# In PubChem BioAssay (NCI):
# The panel holds about 79,000 compounds, 15% with a hit somewhere; the sample as a whole holds those more often. Unmarked numbers belong to inactive results. Activity calls are given as the source filed them. Rule as the data show it: active = growth inhibition above about 70%; inactive = the rest. Where a SMILES comes first, the peptide text is derived from it. [ ]: non-standard residue; d: D form. The star is where a group is joined. Cbz = O=C(OCc1ccccc1)*; Nva = CCC[CH](N)C(=O)O
# Legend:
# [1] = NCI Yeast Anticancer Drug Screen. Data for the rad50 strain (AID 155);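 also: 0% = growth of vehicle-only cultures of the same strain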; conditions: S. cerevisiae rad50 strain growth inhibition; at 50.0 µM; stronger effect = higher value
# Summary of the method: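 Vehicle-treated cultures provide the reference for the growth inhibition reported for compound-exposed, repair-deficient yeast.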
# [2] = NCI Yeast Anticancer Drug Screen. Data for the mec2-1 strain (AID 157); conditions: S. cerevisiae mec2-1 strain, at 50.0 µM, stronger effect = higher value
# Summary of the method: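 mec2-1 yeast strain, carrying an alteration in DNA damage repair or cell cycle control, was exposed to compounds; growth inhibition was measured relative to vehicle-treated controls.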
# [3] = NCI Yeast Anticancer Drug Screen. Data for the sgs1 mgt1 strain (AID 161);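 also: 0% = growth of cultures given vehicle only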; conditions: S. cerevisiae sgs1 mgt1 strain, at 50.0 µM, stronger effect = higher value
# Summary of the method: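 This yeast growth screen uses a strain with defined DNA-repair lesions; compound-treated growth is compared with vehicle-treated growth.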
# [4] = NCI Yeast Anticancer Drug Screen. Data for the cln2 rad14 strain (AID 165);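 also: 0% = growth equal to vehicle treated cultures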; conditions: S. cerevisiae cln2 rad14 strain, at 50.0 µM, stronger effect = higher value
# Summary of the method: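 Yeast carrying cln2 and rad14 alterations (cell cycle control and DNA damage repair) were exposed to compounds. Growth inhibition was measured against vehicle-treated controls.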
# [5] = NCI Yeast Anticancer Drug Screen. Data for the bub3 strain (AID 167); conditions: S. cerevisiae bub3 mutant strain, at 50.0 µM, stronger effect = higher value
# Summary of the method: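 Mutant yeast screening strain plus compound; vehicle-treated cultures serve as the 0% inhibition reference.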
# [6] = NCI Yeast Anticancer Drug Screen. Data for the mlh1 rad18 strain (AID 175); conditions: S. cerevisiae mlh1 rad18 strain growth inhibition; at 50.0 µM; stronger effect = higher value
# Summary of the method: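 Growth inhibition of the yeast strain was measured after compound exposure and expressed relative to vehicle-treated controls. The strain carries defined defects in DNA damage repair.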
SMILES,growth inhibition [1],growth inhibition [2],growth inhibition [3],growth inhibition [4] [%],growth inhibition [5],growth inhibition [6]
O=CNc1ccccc1-c1ccccc1,-33.3%,-15%,-18%,-17.1,-0.15%,2.55%
COC1/C=C/OC2(C)Oc3c(C)c(O)c4c(O)c(c(/C=N/OC/C=C(\C)CCC=C(C)C)c(O)c4c3C2=O)NC(=O)C(C)=C/C=C/C(C)C(O)C(C)C(O)C(C)C(OC(C)=O)C1C (stereo unspecified),-0.15%,-0.5%,-2.65%,-10.9,-8.95%,30.4%
Nc1ccc(S(=O)(=O)NC2C(O)OC(CO)C(O)C2O)cc1 (stereo unspecified),15.6%,-16.2%,6.65%,-21.6,9.7%,28.4%
C=CC(C)(CCC=C(C)C)OC(C)=O (stereo unspecified),27.6%,5.75%,14.7%,1.9,23.9%,34.7%
CN(Cc1ccccc1)C(=O)c1ccccc1C(=O)O,-9.2%,-2.85%,-4.75%,-15.9,-4.95%,13.2%
CN(C)c1ccc(-c2cccc[n+]2C)cc1,-12.8%,12.2%,3.05%,3.25,0.1%,25.7%
COc1ccc(N2C(=O)C3c4[nH]c5ccccc5c4C4CCC(C(C)(C)C)CC4C3C2=O)c(C)c1 (stereo unspecified),11.9%,1.95%,14.7%,17.1,-2.45%,17.1%
Cc1ccc(-n2cnc3c(=O)[nH]cnc32)cc1N,-12.6%,5.45%,3.3%,-9.9,-6.25%,11.2%
Cc1nn2c(-c3ccccc3)cnnc2c1-c1ccccc1,-19.4%,-21.1%,-12.8%,-26.1,6.75%,-10.8%
C/C(CC(=O)Nc1cc(Cl)c(Cl)cc1Cl)=N\NC(N)=O,28.8%,11.7%,1.55%,24.4,30.3%,19.4%
CC(N)/C(N)=N/O (stereo unspecified),11.2%,4.9%,-0.95%,-2.45,18.4%,15%
COc1ccc([Se][Se]c2ccc(OC)cc2NC(C)=O)c(NC(C)=O)c1,19.8%,-6.8%,18.1%,16.1,27.9%,7.15%
Cc1ccc(S(=O)(=O)CCS(C)(=O)=O)cc1,-0.5%,2.2%,13.2%,21.8,-13.7%,-11.2%
CCCC(NC(=O)OCc1ccccc1)C(=O)NC(Cc1ccccc1)C(N)=O (stereo unspecified) (Cbz-[Nva]-Phe-NH2; configuration not given here),-6%,-0.9%,-3.45%,-34.2,-5.5%,0.45%
CC(C)(C)c1cc(C(=O)Nc2cc(Br)c(Br)cc2S(N)(=O)=O)cc(C(C)(C)C)c1O,37%,7.8%,31.6%,25,39.8%,37.9%
COC1=CC(=O)c2nc3ccccc3c3ccnc1c23,87% (active),76.1% (active),83.2% (active),51.2,87.3% (active),87.2% (active)
OC1Cn2cc(Br)c[n+]2C1 (stereo unspecified),8.3%,-5.5%,-21.5%,1.2,-2%,-13.6%
O=C1C(Cl)=C(Nc2ccc([N+](=O)[O-])cc2)C(=O)c2ccccc21,6.6%,2.55%,4.6%,-40,-0.7%,5.5%
S=C1Nc2ccccc2C2CC=NN12 (stereo unspecified),-1.75%,-4.15%,10.6%,-30,-44.6%,29.4%
CN(C(=O)Sc1ccc([N+](=O)[O-])cc1)c1ccc([N+](=O)[O-])cc1,1.3%,15.2%,9.8%,4.05,31.4%,21.3%
N#CC(=O)Nc1ccc(Cl)c(Cl)c1,-18.6%,-11.2%,-14.6%,-76.6,-2.15%,0.4%

SMILES,growth inhibition [1],growth inhibition [2],growth inhibition [3],growth inhibition [4] [%],growth inhibition [5],growth inhibition [6]
C[C@]12CC[C@@H]3c4ccc(OS(=O)(=O)O)cc4CC[C@H]3[C@@H]1CCC2=O,22.2%,-0.4%,12.2%,18.4,23.6%,3.15%
COc1cc(OC2OC(CO)C(O)C(O)C2O)c2c(O)c3c(=O)cc(C)oc3cc2c1 (stereo unspecified),12.8%,19.4%,2.05%,20.7,2.55%,3.8%
CCOc1ccc(NC(=O)c2c(N/N=C/c3ccc(OC)cc3)nc(=O)[nH]c2C)cc1,-14.2%,-31.5%,-21.6%,-8.7,-15.6%,-28.7%
CCC(C)Nc1ccc(NS(=O)(=O)CCl)cc1 (stereo unspecified),54%,6.3%,13.3%,4.25,6.6%,8.9%
O=C(CC(=O)C1CCOC1=O)C(=O)Nc1cccc(Cl)c1 (stereo unspecified),-13.8%,-8.55%,5.5%,-10.7,-12%,21.4%
CCC1CC(=O)NC(=O)NC1=O (stereo unspecified),-4.6%,30.8%,-3.75%,12.1,7.2%,6.9%
CC(C)(C)OC1COCCO1 (stereo unspecified),12.1%,-5.35%,8.35%,1.3,8%,13.8%
CC(=O)ON(C(C)=O)c1ccc(C(N)=O)cc1,-16.6%,6.8%,-13.2%,6.25,-15.3%,-71.5%
O=C(N=Nc1c(O)[nH]c2c(Cl)cc(Cl)cc12)c1ccccc1O,-1.1%,-0.55%,-9.5%,12.5,-8.95%,3.85%
Cc1ccc(C(=O)Nc2ccc(CP(=O)(O)O)cc2CP(=O)(O)O)cc1N,-25.1%,-14.8%,19.3%,6.05,-14.7%,1.8%
CCOC(=O)NC(Nc1ccc(Cl)cn1)(C(F)(F)F)C(F)(F)F,-25.9%,-12.5%,-52.5%,-25.3,-21.6%,-76.2%
CC1=CC(C)(C)Nc2ccccc2N1,-7.1%,-4.85%,-8.8%,14.2,-3%,1.45%
O=C(COCC(=O)N/N=C/c1c(O)ccc2ccccc12)N/N=C/c1c(O)ccc2ccccc12,-2%,-13%,-5.25%,-8.25,-1%,6.9%
CC(=O)Nc1cc(Cl)ccc1SC1OC(COC(C)=O)C(OC(C)=O)C(OC(C)=O)C1OC(C)=O (stereo unspecified),-10.6%,-7.15%,17.9%,-44.2,4.6%,-2.8%
CC1SCC(=O)N1c1nncs1 (stereo unspecified),-3.05%,-0.75%,-51.9%,-46.2,-2.1%,-46.6%
CN(C=O)/C=C/c1cc(O)ccc1O,-0.95%,-0.8%,-1.6%,-4.1,7.7%,5.4%
NC(Cc1ccc(OC(c2ccccc2)c2ccccc2)cc1)C(=O)O (stereo unspecified),6.45%,4.9%,0.75%,-10.7,-13.6%,28.8%
CCCCC(CC)CCC(O)C(O)C(C)C (stereo unspecified) (tested in a mixture with another compound),-3.85%,3.2%,-7.8%,-14.3,-8.95%,-14.8%
O=C(O)c1nnn(Cc2ccccc2)c1C(=O)O,7.75%,-6%,-17.6%,2.35,15.8%,20%
c1ccc(CNc2ncccn2)nc1,21.8%,7.45%,40.7%,7.35,-10%,11.4%
